The record followed here is PubChem BioAssay.

Each structure is given as a SMILES string. Values without a mark were called inactive. How the calls were made is not given here.

The nature of this test: inhibitors of hydroxyurea-induced Chk1 phosphorylation, primary screen, imaging, HeLa, phospho-Chk1 nuclear intensity (AID 1187). Further: test concentration not given here. To be noted: hydroxyurea-induced phospho-Chk1 immunofluorescence imaging, higher = more signal.
Turning to `COc1ccc([Si](C)(C)[C@@H]2[C@@H](CCO)O[C@]3(C(=O)N(Cc4ccccc4)c4ccc(N5C(=O)c6cccc7cccc5c67)cc43)[C@H]2C)cc1`, the z-score is -0.379. Consider `COc1cccc(C)c1NC(=O)O[C@H]1[C@H](OC(=O)Nc2ccc3c(c2)OCO3)[C@@H](OC(=O)Nc2ccc3c(c2)OCO3)[C@@H](OC)O[C@@H]1CO`, for which the z-score is -0.224. In the case of `Cc1cc(C)c(C(O)C2C=CC3C(=O)N(c4ccccc4)C(=O)C3N2Nc2ccccc2F)c(C)c1` (stereo not given) it was -0.0495; in that of `CCCC1(C(=O)OC)C=C2C(=C(C)C(=O)C2C)CN1` (stereo not given), 0.909.

On to `O=C(NCCN1CCOCC1)[C@@H]1c2ccccc2C(=O)N(Cc2ccccc2Cl)[C@H]1c1ccc(CO)cc1`, for which the z-score was 0.227.

On to `C=C(/C(=C/C[C@H](OC(C)=O)c1ccc(CO)o1)c1cnc2ccccc2c1)C(C)C`, for which the z-score is 0.181. As for `CCOC(=O)C[C@H]1[C@H](OC(=O)Cc2ccc3c(c2)OCO3)[C@@H](NC(=O)c2ccc3ccccc3n2)c2cc(OCCCO)ccc2N1C(=O)c1ccc2ccccc2n1`, the z-score is -0.162. In the case of `[N-]=[N+]=Nc1ccccc1C[C@]1(C(=O)NCCN2CCOCC2)COC(c2ccc(OCCCO)cc2)=N1` it was -0.17; in that of `COc1ccc(CCNC(=O)[C@@H]2c3ccccc3C(=O)N(C3CCCCC3)[C@H]2c2ccc(CO)cc2)cc1`, -0.0923.

Take `COCCOC(=O)N1C(=O)[C@@]2(c3ccccc31)[C@H](C(=O)NC[C@H](O)c1ccccc1)[C@H]1C(=O)O[C@H](c3ccccc3)[C@H](c3ccccc3)N1[C@@H]2c1ccc(O)cc1`: the z-score was 0.653.
